Data: the supplement of paper PMC10849652
Of roughly 8,800 targets only a part is listed; those with a hit were picked by preference. About 0.5% of all pairs of compound and target were hits.

Columns and labels:
Assay in all cases: log2 fold change, soluble protein after heating vs DMSO (PISA); higher = thermal stabilisation; K562 lysate, 10 uM; active = over 0.2 and 3.5 SD of the protein, either way, in both replicates (recomputed)
[1] = compound: C1=CC=C(C=C1)[C@H](COC2=CC3=C(C=C2)NC(=O)N3)NC(=O)C4=CC=CN(C4=O)CC5=CC(=C(C=C5)F)F
Procedure, shortened: (§1)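 Quantification was by TMTpro 16plex LC-MS/MS with equalised channel sums, applied to the supernatant after 21,000xg for 90 min. Samples were crude K562 extract at 1 mg/mL protein in PBS pH 7.4 with 1 mM MgCl2, treated with 10 μM compound for 30 min, heated for 3 min across 48°C-58°C, pooled and brought to 0.5% NP-40 at 4°C. Values are log-two fold changes in thermal stability relative to solvent controls, from duplicates.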

[2] = compound: CC1=C(SC2=C1C(=N[C@H](C3=NN=C(N32)C)CC(=O)N)C4=CC=C(C=C4)Cl)C
Procedure, shortened: as §1

[3] = compound: CC1=C2C(=CC=C1)N=C(N(C2=O)C3=CC=CC=C3C)CN4C=NC5=C(N=CN=C54)N
Procedure, shortened: as §1

[4] = compound: Cc1sc2c(c1C)C(c1ccc(Cl)cc1)=N[C@@H](CC(=O)OC(C)(C)C)c1nnc(C)n1-2
Procedure, shortened: as §1

[5] = compound: c1ccc([C@@H]2C[C@H]2NC2CCNCC2)cc1
Procedure, shortened: as §1

Measured: log2 fold change

PHKB isoform 3 (UniProt Q93100)
Sequence of UniProt Q93100 (Q93100 whole entry, looked up): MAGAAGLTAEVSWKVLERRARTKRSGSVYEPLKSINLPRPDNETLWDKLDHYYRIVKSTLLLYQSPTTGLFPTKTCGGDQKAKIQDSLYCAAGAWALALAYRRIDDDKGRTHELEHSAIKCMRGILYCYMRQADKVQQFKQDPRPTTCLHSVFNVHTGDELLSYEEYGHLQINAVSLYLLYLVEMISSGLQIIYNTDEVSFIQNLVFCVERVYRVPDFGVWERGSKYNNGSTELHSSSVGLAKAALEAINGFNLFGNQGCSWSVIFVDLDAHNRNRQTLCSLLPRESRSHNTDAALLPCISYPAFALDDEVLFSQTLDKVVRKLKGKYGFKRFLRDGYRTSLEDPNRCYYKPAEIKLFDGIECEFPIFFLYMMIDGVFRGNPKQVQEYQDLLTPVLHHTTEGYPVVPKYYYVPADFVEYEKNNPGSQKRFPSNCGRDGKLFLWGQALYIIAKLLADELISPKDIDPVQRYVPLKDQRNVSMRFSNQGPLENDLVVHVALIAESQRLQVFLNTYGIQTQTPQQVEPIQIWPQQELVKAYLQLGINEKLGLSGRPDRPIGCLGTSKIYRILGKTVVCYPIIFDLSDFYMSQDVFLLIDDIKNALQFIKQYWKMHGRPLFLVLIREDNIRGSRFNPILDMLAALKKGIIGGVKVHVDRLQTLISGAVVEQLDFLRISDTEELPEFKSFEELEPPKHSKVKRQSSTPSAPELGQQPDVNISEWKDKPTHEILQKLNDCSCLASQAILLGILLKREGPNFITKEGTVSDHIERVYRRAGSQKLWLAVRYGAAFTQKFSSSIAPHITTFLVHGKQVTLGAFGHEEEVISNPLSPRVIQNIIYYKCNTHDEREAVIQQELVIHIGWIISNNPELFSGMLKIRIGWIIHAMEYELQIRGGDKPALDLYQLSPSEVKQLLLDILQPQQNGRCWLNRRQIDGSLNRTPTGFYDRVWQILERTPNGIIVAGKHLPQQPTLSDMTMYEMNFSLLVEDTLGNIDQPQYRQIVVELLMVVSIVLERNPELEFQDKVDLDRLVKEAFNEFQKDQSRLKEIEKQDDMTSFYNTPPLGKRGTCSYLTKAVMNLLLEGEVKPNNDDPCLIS
inactive: [1] 0.015 | [2] 0.011 | [3] 0.042 | [4] -0.012 | [5] -0.066

PHGDH (UniProt O43175)
inactive: [1] -0.014 | [2] 0.017 | [3] 0.047 | [4] 0.046 | [5] 0.052

PRPF38A (UniProt Q8NAV1)
Sequence of UniProt Q8NAV1 (Q8NAV1 whole entry, looked up): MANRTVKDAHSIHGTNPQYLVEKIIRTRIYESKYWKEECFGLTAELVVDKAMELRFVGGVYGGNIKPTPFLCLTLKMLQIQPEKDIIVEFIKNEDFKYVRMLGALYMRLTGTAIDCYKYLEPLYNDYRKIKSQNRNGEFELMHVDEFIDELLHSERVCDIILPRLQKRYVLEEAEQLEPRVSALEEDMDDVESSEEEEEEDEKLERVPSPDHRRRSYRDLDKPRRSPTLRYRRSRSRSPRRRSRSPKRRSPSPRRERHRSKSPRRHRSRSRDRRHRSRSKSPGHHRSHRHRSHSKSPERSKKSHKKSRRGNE
inactive: [1] 0.034 | [2] -0.055 | [3] -0.08 | [4] -0.024 | [5] -0.133

PRMT7 (UniProt Q9NVM4)
Sequence of UniProt Q9NVM4 (Q9NVM4 whole entry, looked up): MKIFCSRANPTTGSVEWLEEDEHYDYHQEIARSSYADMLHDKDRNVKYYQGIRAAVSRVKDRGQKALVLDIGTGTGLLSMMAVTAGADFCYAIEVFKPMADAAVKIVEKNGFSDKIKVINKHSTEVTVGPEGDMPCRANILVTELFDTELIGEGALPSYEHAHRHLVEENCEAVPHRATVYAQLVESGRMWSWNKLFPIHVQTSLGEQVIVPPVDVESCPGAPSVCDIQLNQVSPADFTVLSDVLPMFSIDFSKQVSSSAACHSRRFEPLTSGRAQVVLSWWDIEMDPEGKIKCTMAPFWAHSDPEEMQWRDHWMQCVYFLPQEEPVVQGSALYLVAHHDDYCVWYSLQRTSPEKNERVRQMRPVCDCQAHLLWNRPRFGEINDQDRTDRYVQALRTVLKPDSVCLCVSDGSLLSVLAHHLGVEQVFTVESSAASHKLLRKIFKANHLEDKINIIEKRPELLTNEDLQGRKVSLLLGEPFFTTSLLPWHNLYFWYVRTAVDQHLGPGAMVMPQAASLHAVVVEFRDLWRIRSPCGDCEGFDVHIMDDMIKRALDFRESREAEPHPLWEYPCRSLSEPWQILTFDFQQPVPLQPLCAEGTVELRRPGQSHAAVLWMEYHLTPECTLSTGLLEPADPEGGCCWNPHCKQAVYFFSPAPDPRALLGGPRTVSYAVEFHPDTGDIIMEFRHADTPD
inactive: [1] -0.002 | [2] -0.029 | [3] 0.009 | [4] -0.039 | [5] 0.014

PIK3R1 (UniProt P27986)
Sequence of UniProt P27986 (P27986 whole entry, looked up): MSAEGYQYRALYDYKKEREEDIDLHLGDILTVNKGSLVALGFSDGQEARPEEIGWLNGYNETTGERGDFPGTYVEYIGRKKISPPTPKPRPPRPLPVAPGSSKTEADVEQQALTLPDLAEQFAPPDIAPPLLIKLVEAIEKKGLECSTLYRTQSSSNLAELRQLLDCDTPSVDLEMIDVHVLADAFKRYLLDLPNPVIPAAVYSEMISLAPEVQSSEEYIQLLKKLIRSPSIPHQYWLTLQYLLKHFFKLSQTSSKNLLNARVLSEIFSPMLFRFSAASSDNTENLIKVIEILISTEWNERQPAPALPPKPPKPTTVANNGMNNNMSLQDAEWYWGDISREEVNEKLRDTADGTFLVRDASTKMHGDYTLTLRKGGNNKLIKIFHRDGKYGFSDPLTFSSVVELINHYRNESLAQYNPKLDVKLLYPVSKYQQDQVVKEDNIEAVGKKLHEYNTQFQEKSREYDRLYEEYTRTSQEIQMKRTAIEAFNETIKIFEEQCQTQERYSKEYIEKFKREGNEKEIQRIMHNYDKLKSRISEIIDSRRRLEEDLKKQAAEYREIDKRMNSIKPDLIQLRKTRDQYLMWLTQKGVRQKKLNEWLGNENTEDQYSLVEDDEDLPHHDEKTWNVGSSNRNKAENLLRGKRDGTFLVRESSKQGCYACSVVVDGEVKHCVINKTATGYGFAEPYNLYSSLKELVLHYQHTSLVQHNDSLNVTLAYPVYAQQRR
inactive: [1] -0.014 | [2] -0.065 | [3] 0.313 | [4] -0.024 | [5] -0.007

PCBD2 (UniProt Q9H0N5)
Sequence of UniProt Q9H0N5 (Q9H0N5 whole entry, looked up): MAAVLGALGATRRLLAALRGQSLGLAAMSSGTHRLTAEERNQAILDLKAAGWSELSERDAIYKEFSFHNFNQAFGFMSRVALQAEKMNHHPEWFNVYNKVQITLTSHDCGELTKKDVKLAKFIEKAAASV
inactive: [1] -0.019 | [2] 0.048 | [3] 0.002 | [4] -0.011 | [5] -0.172

PRKCSH (UniProt K7ELL7)
inactive: [1] 0.045 | [2] -0.027 | [3] -0.157 | [4] -0.112 | [5] -0.048

PICALM (UniProt H0YEH1)
inactive: [1] 0.018 | [2] -0.027 | [3] -0.138 | [4] 0.075 | [5] -0.303

POLR2G (UniProt P62487)
inactive: [1] 0.018 | [2] 0.021 | [3] -0.003 | [4] 0.007 | [5] -0.108

PLA2G4B isoform 6 (UniProt P0C869)
Sequence of UniProt P0C869 (P0C869 whole entry, looked up): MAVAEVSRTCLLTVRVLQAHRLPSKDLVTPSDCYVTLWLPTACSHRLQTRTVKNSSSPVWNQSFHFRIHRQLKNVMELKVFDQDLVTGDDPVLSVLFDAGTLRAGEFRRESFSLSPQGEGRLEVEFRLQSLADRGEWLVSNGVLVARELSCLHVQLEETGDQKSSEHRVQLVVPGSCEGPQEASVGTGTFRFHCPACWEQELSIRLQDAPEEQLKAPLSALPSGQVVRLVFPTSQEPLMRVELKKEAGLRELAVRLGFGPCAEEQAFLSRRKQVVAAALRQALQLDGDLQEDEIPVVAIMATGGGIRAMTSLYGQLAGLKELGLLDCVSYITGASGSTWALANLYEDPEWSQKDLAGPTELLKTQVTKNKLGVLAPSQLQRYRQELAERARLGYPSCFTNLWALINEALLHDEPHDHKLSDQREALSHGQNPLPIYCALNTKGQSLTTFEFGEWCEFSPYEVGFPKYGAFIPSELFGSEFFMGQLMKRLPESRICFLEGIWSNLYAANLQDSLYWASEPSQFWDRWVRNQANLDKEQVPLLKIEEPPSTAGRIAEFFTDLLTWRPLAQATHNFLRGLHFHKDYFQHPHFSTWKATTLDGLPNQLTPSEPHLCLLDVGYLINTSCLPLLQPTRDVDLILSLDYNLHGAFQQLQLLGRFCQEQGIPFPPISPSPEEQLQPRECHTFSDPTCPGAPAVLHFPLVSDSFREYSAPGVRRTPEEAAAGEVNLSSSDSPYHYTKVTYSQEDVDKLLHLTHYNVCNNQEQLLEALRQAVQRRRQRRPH
inactive: [1] -0.003 | [2] 0.024 | [3] -0.052 | [4] 0.099 | [5] -0.019

PEX2 (UniProt P28328)
Sequence of UniProt P28328 (P28328 whole entry, looked up): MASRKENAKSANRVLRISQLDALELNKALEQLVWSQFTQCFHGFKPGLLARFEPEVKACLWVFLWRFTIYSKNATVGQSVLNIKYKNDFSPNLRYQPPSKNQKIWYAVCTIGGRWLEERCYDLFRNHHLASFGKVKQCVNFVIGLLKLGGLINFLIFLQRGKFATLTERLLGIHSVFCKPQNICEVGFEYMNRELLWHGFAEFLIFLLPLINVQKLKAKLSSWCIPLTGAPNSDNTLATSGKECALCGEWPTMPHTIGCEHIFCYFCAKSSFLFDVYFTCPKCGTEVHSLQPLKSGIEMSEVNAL
inactive: [1] -0.243 | [2] 0.053 | [3] -0.048 | [4] 0.116 | [5] -0.365

PRKD2 isoform 3 (UniProt Q9BZL6)
Sequence of UniProt Q9BZL6 (Q9BZL6 whole entry, looked up): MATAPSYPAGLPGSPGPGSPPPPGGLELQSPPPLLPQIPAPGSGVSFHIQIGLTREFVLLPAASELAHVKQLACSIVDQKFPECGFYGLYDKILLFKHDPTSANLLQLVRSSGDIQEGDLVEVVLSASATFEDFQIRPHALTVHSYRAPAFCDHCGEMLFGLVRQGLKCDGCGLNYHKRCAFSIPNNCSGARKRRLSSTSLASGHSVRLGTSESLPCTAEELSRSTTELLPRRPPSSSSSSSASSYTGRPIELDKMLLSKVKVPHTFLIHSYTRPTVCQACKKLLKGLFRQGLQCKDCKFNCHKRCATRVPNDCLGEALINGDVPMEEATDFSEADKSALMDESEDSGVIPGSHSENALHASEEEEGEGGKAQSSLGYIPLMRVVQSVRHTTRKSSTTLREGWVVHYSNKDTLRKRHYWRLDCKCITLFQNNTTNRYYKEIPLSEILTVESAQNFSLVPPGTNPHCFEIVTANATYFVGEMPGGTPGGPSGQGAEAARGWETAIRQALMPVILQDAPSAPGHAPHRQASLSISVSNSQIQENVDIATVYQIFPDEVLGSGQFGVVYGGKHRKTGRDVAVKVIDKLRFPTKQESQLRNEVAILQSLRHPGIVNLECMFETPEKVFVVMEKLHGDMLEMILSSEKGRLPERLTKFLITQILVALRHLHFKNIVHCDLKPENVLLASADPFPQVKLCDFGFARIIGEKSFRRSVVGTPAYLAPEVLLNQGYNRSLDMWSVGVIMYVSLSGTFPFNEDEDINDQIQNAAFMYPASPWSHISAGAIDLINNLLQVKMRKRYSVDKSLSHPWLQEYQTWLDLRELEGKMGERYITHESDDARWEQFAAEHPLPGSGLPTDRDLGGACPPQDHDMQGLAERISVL
inactive: [1] 0.001 | [2] -0.031 | [3] 0.121 | [4] 0.02 | [5] 0.104

PRKACB isoform 2 (UniProt P22694)
inactive: [1] -0.042 | [2] -0.004 | [3] -0.018 | [4] -0.009 | [5] 0.019

PYURF (UniProt Q96I23)
inactive: [1] 0.03 | [2] 0.048 | [3] 0.126 | [4] 0.007 | [5] -0.091
